# Several values for one entry are separate records, joined by “and”; a condition that tells them apart may be missing. Equal entries are not always repeated. Inconclusive results are not listed. The source holds several records for some structures; these can differ, active in one and inactive in another. Activity calls are given as the source filed them. How the source made its calls, unless noted: active means hit-call score of the fitted dose curve at least 0.9, where 1 is the maximum; inconclusive means response in the unintended direction; inactive means score below 0.9.
# Assays:
# [1] = biological target: Cytochrome P450 2C18 (Homo sapiens) (UniProt P33260); experiment: NVS_ADME_hCYP2C18: NovaScreen (NVS) CYP450-related Enzyme Activity (ADME) Assay for human CYP2C18 (AID 2283103; active means hit-call score of the fitted dose curve at least 0.9, where 1 is the maximum; inactive means score below 0.9)
# Chain of Cytochrome P450 2C18 (Homo sapiens) (P33260 whole entry, looked up): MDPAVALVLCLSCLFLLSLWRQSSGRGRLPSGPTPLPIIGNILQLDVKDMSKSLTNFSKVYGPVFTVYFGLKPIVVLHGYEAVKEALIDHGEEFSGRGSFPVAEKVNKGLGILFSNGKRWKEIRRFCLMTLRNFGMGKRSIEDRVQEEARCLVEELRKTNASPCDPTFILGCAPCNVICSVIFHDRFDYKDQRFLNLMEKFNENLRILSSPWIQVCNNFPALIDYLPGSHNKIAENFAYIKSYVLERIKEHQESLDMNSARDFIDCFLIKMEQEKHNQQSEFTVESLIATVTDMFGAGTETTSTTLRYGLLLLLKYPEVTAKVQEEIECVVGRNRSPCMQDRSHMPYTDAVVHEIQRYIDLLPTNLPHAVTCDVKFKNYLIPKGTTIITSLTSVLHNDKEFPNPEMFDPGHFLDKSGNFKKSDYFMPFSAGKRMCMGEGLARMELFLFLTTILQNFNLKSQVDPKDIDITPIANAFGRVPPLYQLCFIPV
# Method in brief: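 Cell-free recombinant human CYP2C18 with fluorogenic substrate; fluorescence intensity read 0.5 h after dosing. Single-point screen at 10 uM in duplicate, then concentration-response up to 20 uM; loss of signal fitted against acetonitrile baseline.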
# [2] = biological target: human CYP2C9, CYP2C9 (gene 1559) (UniProt P11712); experiment: NVS_ADME_hCYP2C9: NovaScreen (NVS) CYP450-related Enzyme Activity (ADME) Assay for human CYP2C9 (AID 2283108)
# Chain of human CYP2C9, CYP2C9 (gene 1559) (P11712 whole entry, looked up): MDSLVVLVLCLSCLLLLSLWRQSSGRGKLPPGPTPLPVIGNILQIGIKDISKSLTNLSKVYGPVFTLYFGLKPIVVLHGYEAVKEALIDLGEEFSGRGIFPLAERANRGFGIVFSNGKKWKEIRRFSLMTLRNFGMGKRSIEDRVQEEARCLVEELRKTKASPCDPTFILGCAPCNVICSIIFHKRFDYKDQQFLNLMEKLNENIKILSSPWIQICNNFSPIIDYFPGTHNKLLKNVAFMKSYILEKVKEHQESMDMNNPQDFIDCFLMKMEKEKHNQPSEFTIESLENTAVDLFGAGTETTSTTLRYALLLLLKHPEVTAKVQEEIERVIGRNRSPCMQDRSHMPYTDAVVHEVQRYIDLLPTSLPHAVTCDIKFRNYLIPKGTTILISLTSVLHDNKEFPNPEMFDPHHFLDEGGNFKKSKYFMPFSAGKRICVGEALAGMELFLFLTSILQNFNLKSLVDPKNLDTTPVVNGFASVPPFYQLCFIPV
# Method in brief: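 Fluorescence readout of CYP2C9 activity (SF9-expressed human enzyme) at 0.75 h. The primary screen used 10 uM in duplicate, with concentration-response follow-up for actives; acetonitrile was the negative control.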
# [3] = biological target: Cytochrome P450 3A4 (Homo sapiens) (UniProt P08684); experiment: NVS_ADME_hCYP3A4: NovaScreen (NVS) CYP450-related Enzyme Activity (ADME) Assay for human CYP3A4 (AID 2283110)
# Chain of Cytochrome P450 3A4 (Homo sapiens) (P08684 whole entry, looked up): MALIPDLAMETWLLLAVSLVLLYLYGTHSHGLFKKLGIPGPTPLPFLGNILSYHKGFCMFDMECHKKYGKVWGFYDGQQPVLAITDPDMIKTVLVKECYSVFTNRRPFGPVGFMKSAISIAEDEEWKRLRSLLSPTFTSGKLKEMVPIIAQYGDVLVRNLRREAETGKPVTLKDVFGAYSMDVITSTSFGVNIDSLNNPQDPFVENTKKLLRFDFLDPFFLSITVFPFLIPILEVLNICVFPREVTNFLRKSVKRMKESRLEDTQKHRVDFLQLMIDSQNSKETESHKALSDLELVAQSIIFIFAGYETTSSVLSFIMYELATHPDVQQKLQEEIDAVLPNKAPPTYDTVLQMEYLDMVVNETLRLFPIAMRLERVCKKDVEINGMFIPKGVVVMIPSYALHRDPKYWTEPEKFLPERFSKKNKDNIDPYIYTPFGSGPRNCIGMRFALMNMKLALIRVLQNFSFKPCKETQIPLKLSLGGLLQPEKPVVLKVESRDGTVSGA
# Method in brief: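 Compounds were first screened in duplicate at 10 uM against recombinant CYP3A4 produced in insect cells, then actives were run in concentration series. Enzyme activity was measured by fluorescence after 0.33 hour, with acetonitrile as baseline.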
# [4] = biological target: rat CYP2A1, Cyp2a1 (gene 24894) (UniProt P11711); experiment: NVS_ADME_rCYP2A1: NovaScreen (NVS) CYP450-related Enzyme Activity (ADME) Assay for rat CYP2A1 (AID 2283114; active means hit-call score of the fitted dose curve at least 0.9, where 1 is the maximum; inactive means score below 0.9)
# Method in brief: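 Recombinant rat CYP2A1, cell-free, fluorogenic substrate turnover read by fluorescence intensity 0.75 h after dosing. Primary screen at 10 uM in duplicate; actives rerun as concentration-response up to 20 uM; loss of signal versus acetonitrile control.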
# [5] = biological target: rat CYP2A2, Cyp2a2 (gene 24895) (UniProt P15149); experiment: NVS_ADME_rCYP2A2: NovaScreen (NVS) CYP450-related Enzyme Activity (ADME) Assay for rat CYP2A2 (AID 2283116)
# Chain of rat CYP2A2, Cyp2a2 (gene 24895) (P15149 whole entry, looked up): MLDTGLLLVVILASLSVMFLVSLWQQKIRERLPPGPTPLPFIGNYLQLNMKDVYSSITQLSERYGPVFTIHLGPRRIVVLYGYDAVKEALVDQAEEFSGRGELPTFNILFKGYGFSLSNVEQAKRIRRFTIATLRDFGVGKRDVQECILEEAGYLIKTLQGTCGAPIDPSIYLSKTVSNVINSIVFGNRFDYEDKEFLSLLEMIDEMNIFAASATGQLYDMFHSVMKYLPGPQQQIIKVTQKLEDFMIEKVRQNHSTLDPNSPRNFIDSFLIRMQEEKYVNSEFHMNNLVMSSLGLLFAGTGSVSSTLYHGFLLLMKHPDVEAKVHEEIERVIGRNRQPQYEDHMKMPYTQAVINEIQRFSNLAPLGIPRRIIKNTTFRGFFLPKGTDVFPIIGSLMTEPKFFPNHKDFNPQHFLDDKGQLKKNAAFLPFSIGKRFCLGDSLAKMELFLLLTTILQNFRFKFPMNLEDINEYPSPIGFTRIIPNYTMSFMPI
# Method in brief: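 Cell-free recombinant rat CYP2A2 activity with fluorogenic substrate, fluorescence read 0.2 h after dosing. Chemicals screened at 10 uM in duplicate, hits then run in concentration-response up to 20 uM; signal loss versus acetonitrile baseline.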
# rat CYP2B1, gene 24300 = experiment: NVS_ADME_rCYP2B1: NovaScreen (NVS) CYP450-related Enzyme Activity (ADME) Assay for rat CYP2B1 (AID 2283117)
# Method in brief: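 Recombinant rat CYP2B1 with fluorogenic substrate, read at 0.75 h. Primary screen in duplicate at 10 uM; compounds meeting threshold (e.g., 30% inhibition) re-run in concentration-response up to 20 uM. Fitted against acetonitrile control.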
# [6] = biological target: rat CYP2C11, Cyp2c11 (gene 29277) (UniProt P08683); experiment: NVS_ADME_rCYP2C11: NovaScreen (NVS) CYP450-related Enzyme Activity (ADME) Assay for rat CYP2C11 (AID 2283118)
# Chain of rat CYP2C11, Cyp2c11 (gene 29277) (P08683 whole entry, looked up): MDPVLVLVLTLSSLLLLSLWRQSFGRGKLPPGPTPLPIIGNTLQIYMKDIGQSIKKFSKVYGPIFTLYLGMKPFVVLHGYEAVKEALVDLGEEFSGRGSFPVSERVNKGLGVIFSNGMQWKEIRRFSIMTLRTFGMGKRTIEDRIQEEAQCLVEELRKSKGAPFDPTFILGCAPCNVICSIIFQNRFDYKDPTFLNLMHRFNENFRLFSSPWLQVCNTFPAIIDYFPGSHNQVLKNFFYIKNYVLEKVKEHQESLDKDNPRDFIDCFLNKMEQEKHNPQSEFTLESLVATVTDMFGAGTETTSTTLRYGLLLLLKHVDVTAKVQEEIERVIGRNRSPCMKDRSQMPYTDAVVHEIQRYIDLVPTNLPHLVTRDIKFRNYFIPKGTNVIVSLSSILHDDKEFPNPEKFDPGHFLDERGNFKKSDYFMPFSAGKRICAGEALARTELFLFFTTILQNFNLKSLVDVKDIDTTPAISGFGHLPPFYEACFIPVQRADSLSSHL
# Method in brief: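 Cell-free recombinant rat enzyme with fluorescent substrate; readout 0.33 h after dosing, loss of signal versus acetonitrile control. Initial duplicate single-point at 10 uM; actives rerun in concentration series.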
# [7] = biological target: rat CYP2C13, Cyp2c13 (gene 171521) (UniProt P20814); experiment: NVS_ADME_rCYP2C13: NovaScreen (NVS) CYP450-related Enzyme Activity (ADME) Assay for rat CYP2C13 (AID 2283121)
# Chain of rat CYP2C13, Cyp2c13 (gene 171521) (P20814 whole entry, looked up): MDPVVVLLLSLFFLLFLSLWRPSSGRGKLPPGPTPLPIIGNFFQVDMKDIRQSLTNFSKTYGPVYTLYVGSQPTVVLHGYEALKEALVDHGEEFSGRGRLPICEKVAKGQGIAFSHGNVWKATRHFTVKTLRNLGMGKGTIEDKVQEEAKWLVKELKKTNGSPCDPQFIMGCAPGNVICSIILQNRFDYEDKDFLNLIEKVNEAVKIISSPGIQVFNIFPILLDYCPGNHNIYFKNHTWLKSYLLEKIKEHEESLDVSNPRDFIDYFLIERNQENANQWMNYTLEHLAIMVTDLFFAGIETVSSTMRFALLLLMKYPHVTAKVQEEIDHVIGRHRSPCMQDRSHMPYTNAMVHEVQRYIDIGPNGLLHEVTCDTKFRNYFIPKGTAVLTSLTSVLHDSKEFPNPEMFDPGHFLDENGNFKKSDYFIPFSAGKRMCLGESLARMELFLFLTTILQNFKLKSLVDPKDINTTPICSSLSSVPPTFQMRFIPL
# Method in brief: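 Recombinant rat CYP2C13 with fluorogenic substrate, 0.75 h cell-free incubation; primary screen in duplicate at 10 uM, actives followed in concentration series. Fluorescence loss relative to acetonitrile control indicates inhibition.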
# rat CYP3A1, gene 25642 = experiment: NVS_ADME_rCYP3A1: NovaScreen (NVS) CYP450-related Enzyme Activity (ADME) Assay for rat CYP3A1 (AID 2283126)
# Method in brief: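 Cell-free recombinant CYP assay with fluorescent substrate, read 0.5 h after dosing. Screened at 10 uM in duplicate, hits at up to 20 uM in concentration-response; loss of signal versus acetonitrile baseline.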
# [8] = biological target: rat CYP3A2, Cyp3a2 (gene 266682) (UniProt P05183); experiment: NVS_ADME_rCYP3A2: NovaScreen (NVS) CYP450-related Enzyme Activity (ADME) Assay for rat CYP3A2 (AID 2283128)
# Chain of rat CYP3A2, Cyp3a2 (gene 266682) (P05183 whole entry, looked up): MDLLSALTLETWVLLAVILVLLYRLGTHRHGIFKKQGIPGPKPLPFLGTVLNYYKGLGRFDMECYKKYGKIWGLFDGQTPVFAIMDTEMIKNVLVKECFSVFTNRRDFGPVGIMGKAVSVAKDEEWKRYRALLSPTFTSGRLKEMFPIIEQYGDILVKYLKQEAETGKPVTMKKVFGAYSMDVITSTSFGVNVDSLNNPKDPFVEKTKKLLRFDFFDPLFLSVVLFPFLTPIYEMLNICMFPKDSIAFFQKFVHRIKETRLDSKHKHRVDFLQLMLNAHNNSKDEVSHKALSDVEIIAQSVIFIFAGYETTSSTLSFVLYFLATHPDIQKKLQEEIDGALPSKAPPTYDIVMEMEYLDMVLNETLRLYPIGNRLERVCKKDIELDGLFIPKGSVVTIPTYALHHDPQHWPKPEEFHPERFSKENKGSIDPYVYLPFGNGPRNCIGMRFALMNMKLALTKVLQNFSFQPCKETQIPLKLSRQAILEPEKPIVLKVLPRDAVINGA
# Method in brief: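 Cell-free rat CYP3A2 enzyme assay with fluorescent substrate, read 0.5 h after dosing. Primary duplicate screen at 10 uM; actives run in concentration-response up to 20 uM, relative to acetonitrile baseline.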
# [9] = biological target: human CYP2B6, CYP2B6 (gene 1555) (UniProt P20813); experiment: NVS_ADME_hCYP2B6: NovaScreen (NVS) CYP450-related Enzyme Activity (ADME) Assay for human CYP2B6 (AID 2283101)
# Method in brief: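 Fluorescence-based enzyme activity of recombinant human CYP2B6, measured 1 h post-dose against acetonitrile vehicle baseline. Screened at a single concentration of 10 uM in duplicate before concentration-response follow-up.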
# [10] = biological target: human CYP1A2, CYP1A2 (gene 1544) (UniProt P05177); experiment: NVS_ADME_hCYP1A2: NovaScreen (NVS) CYP450-related Enzyme Activity (ADME) Assay for human CYP1A2 (AID 2283102);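 on AC50: potency for inhibition since loss of fluorescence marks reduced CYP1A2 activity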
# Chain of human CYP1A2, CYP1A2 (gene 1544) (P05177 whole entry, looked up): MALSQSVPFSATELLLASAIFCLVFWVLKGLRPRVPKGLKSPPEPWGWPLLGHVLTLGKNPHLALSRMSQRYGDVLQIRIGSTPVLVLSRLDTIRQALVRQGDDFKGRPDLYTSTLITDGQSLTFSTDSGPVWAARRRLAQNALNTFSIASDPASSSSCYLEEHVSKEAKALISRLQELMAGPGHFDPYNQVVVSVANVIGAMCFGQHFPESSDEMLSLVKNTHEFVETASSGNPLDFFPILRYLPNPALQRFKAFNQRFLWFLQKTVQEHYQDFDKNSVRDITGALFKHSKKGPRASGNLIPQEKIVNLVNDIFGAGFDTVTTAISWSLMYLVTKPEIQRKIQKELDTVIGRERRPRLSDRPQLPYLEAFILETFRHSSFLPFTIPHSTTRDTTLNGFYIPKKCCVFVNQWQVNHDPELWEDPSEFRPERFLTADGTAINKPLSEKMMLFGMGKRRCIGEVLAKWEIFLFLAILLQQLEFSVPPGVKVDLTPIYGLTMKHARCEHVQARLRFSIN
# Method in brief: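 Recombinant human CYP1A2 from insect cells, cell-free, fluorogenic substrate; read 0.5 h after dosing with loss of fluorescence signal indicating inhibition. Primary screen in duplicate at 10 uM, acetonitrile as negative control.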
# [11] = biological target: human CYP2J2, CYP2J2 (gene 1573) (UniProt P51589); experiment: NVS_ADME_hCYP2J2: NovaScreen (NVS) CYP450-related Enzyme Activity (ADME) Assay for human CYP2J2 (AID 2283106)
# Chain of human CYP2J2, CYP2J2 (gene 1573) (P51589 whole entry, looked up): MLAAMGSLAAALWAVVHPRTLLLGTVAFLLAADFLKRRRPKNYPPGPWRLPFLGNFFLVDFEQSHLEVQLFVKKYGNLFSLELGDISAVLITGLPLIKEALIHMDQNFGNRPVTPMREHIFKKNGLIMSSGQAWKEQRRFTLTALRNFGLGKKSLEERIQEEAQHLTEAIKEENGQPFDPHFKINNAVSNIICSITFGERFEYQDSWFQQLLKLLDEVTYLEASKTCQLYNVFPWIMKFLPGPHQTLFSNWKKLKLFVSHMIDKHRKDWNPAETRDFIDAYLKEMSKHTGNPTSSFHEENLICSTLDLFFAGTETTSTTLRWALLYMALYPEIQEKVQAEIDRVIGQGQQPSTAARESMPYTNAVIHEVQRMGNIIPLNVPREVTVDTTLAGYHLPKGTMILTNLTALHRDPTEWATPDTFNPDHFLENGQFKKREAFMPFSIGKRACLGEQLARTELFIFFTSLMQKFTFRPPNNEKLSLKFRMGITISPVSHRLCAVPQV
# Method in brief: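 Cell-free assay of recombinant CYP2J2 with a fluorogenic substrate, read 1 h after dosing; loss of signal versus acetonitrile. Primary screen at 10 uM in duplicate, then concentration-response up to 20 uM for chemicals passing threshold (e.g., 30% inhibition).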
# [12] = biological target: human CYP2D6, CYP2D6 (gene 1565) (UniProt P10635); experiment: NVS_ADME_hCYP2D6: NovaScreen (NVS) CYP450-related Enzyme Activity (ADME) Assay for human CYP2D6 (AID 2283107)
# Method in brief: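 Cell-free assay using recombinant human CYP2D6 expressed in insect cells, with a fluorogenic substrate read after 1 h. Primary screen in duplicate at 10 uM; actives followed up in concentration series. Loss of signal fitted relative to acetonitrile.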
# [13] = biological target: rat CYP1A2, Cyp1a2 (gene 24297) (UniProt P04799); experiment: NVS_ADME_rCYP1A2: NovaScreen (NVS) CYP450-related Enzyme Activity (ADME) Assay for rat CYP1A2 (AID 2283115)
# Method in brief: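 Cell-free recombinant rat enzyme with fluorogenic substrate, read by fluorescence intensity 1 hour after dosing. Loss of signal versus acetonitrile negative control; primary screen at 10 uM in duplicate, actives followed in concentration series.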
# rat CYP2C6, gene 293989 = experiment: NVS_ADME_rCYP2C6: NovaScreen (NVS) CYP450-related Enzyme Activity (ADME) Assay for rat CYP2C6 (AID 2283120)
# Method in brief: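 Cell-free recombinant rat CYP2C6 with fluorogenic substrate, read by fluorescence 1 h after dosing; acetonitrile as negative control. Primary screen at 10 uM in duplicate, actives then in concentration-response up to 20 uM.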
# [14] = biological target: rat CYP2D2, Cyp2d26 (gene 25053) (UniProt P10634); experiment: NVS_ADME_rCYP2D2: NovaScreen (NVS) CYP450-related Enzyme Activity (ADME) Assay for rat CYP2D2 (AID 2283124)
# Method in brief: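 Recombinant rat CYP2D2 in a cell-free fluorogenic activity assay, fluorescence read 0.75 h after dosing. Primary screen in duplicate at 10 uM; actives re-run singly in concentration-response to 20 uM, relative to acetonitrile.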
# [15] = biological target: human CYP2C8, CYP2C8 (gene 1558) (UniProt P10632); experiment: NVS_ADME_hCYP2C8: NovaScreen (NVS) CYP450-related Enzyme Activity (ADME) Assay for human CYP2C8 (AID 2283104; active means hit-call score of the fitted dose curve at least 0.9, where 1 is the maximum; inactive means score below 0.9)
# Chain of human CYP2C8, CYP2C8 (gene 1558) (P10632 whole entry, looked up): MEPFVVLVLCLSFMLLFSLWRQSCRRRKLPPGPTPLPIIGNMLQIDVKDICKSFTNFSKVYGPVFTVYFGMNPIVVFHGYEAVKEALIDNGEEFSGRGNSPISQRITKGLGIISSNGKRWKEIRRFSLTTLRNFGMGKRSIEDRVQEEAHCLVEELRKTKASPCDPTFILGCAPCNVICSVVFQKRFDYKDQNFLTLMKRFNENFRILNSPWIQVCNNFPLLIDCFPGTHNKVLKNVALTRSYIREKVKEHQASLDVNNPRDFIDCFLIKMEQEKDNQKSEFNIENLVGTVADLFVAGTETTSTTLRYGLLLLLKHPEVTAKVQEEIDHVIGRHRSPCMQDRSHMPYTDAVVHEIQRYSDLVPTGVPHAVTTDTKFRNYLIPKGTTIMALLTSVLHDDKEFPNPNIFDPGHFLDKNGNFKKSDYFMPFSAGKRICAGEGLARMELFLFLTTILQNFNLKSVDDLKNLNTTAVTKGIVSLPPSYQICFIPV
# Method in brief: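 Recombinant human CYP2C8 with fluorogenic substrate, 0.5 h, fluorescence intensity; signal loss fitted versus acetonitrile. Screened in duplicate at 10 uM, then actives run in concentration-response up to 20 uM.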
# [16] = biological target: rat CYP2D1, Cyp2d1 (gene 266684) (UniProt P10633); experiment: NVS_ADME_rCYP2D1: NovaScreen (NVS) CYP450-related Enzyme Activity (ADME) Assay for rat CYP2D1 (AID 2283122)
# Method in brief: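 Cell-free fluorescence enzyme-activity assay on extracted rat CYP2D1 protein, read 0.75 h after dosing. Primary screen in duplicate at 10 uM; qualifying chemicals then run in concentration-response to 20 uM max, loss-of-signal versus acetonitrile baseline.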
smiles,measurement,setting,value
CC(C)(C)C(O)C(Oc1ccc(Cl)cc1)n1cncn1 (stereo unspecified),AC50,[1],7.93 µM (active)
same,AC50,[2],5.02 µM (active) and 7.84 µM (active)
same,outcome,[2],inactive
same,outcome,[3],inactive
same,AC50,[4],3.66 µM (active)
same,AC50,[5],0.32 µM (active)
same,AC50,"rat CYP2B1, gene 24300",5.58 µM (active)
same,AC50,[6],4.45 µM (active)
same,AC50,[7],1.3 µM (active)
same,AC50,"rat CYP3A1, gene 25642",5.65 µM (active)
same,AC50,[8],8.09 µM (active)
COP(=S)(OC)Oc1ccc([N+](=O)[O-])cc1,AC50,[9],547 nM (active)
same,AC50,[10],1.06 µM (active)
same,AC50,[1],2.7 µM (active)
same,AC50,[11],2.25 µM (active)
same,AC50,[12],4.79 µM (active)
same,AC50,[2],4.05 µM (active)
same,AC50,[4],7.12 µM (active)
same,outcome,[13],inactive
same,AC50,[5],5.69 µM (active)
same,AC50,[6],2.77 µM (active)
same,AC50,"rat CYP2C6, gene 293989",0.344 µM (active)
same,AC50,[7],6.55 µM (active)
same,AC50,"rat CYP3A1, gene 25642",6.49 µM (active)
same,AC50,[8],4.97 µM (active)
[2H]C1([2H])[n+]2ccccc2-c2cccc[n+]2C1([2H])[2H],AC50,[12],2.03 µM (active)
same,AC50,[3],2.25 µM (active)
same,AC50,[14],10 µM (active)
CC[C@H](C)[C@H]1O[C@]2(C=C[C@@H]1C)C[C@@H]1C[C@@H](C/C=C(\C)[C@@H](O[C@H]3C[C@H](OC)[C@@H](O[C@H]4C[C@H](OC)[C@@H](O)[C@H](C)O4)[C@H](C)O3)[C@@H](C)/C=C/C=C3\CO[C@@H]4[C@H](O)C(C)=C[C@@H](C(=O)O1)[C@]34O)O2 (tested in a mixture with another compound),AC50,[1],5.02 µM (active)
same,AC50,[15],2.79 µM (active)
same,AC50,[11],5.47 µM (active)
same,AC50,[4],12.7 µM (active)
same,outcome,[5],inactive
same,outcome,"rat CYP2B1, gene 24300",inactive
same,AC50,[7],10 µM (active)
same,AC50,[14],2.23 µM (active)
same,AC50,"rat CYP3A1, gene 25642",8.86 µM (active)
N#Cc1c(Cl)c(Cl)c(Cl)c(C#N)c1Cl,AC50,[10],0.406 µM (active)
same,AC50,[15],0.213 µM (active)
same,AC50,[3],0.302 µM (active)
same,outcome,[13],inactive
same,outcome,[14],inactive
same,AC50,"rat CYP3A1, gene 25642",1.22 µM (active)
same,AC50,[8],0.241 µM (active)
CC(C)N(C(=O)COc1nnc(C(F)(F)F)s1)c1ccc(F)cc1,AC50,[1],5.82 µM (active)
same,AC50,[4],10 µM (active)
same,AC50,[6],6.6 µM (active)
same,AC50,"rat CYP2C6, gene 293989",7.85 µM (active)
same,AC50,[14],10 µM (active)
same,AC50,"rat CYP3A1, gene 25642",7.94 µM (active)
C#CCN1C(=O)COc2cc(F)c(N3C(=O)C4=C(CCCC4)C3=O)cc21,AC50,[9],4200 nM (active)
same,outcome,[10],inactive
same,AC50,[11],2.5 µM (active)
same,AC50,[7],0.992 µM (active)
same,AC50,[8],5.33 µM (active)
Cc1[nH]c(=O)n(C(C)(C)C)c(=O)c1Cl,AC50,[16],3.45 µM (active)
Oc1cc(Cl)ccc1Oc1ccc(Cl)cc1Cl,AC50,[10],9.33 µM (active)
same,AC50,[15],4.51 µM (active)
same,AC50,[14],10 µM (active)
COc1nn(CSP(=S)(OC)OC)c(=O)s1,AC50,[9],350 nM (active)
same,AC50,[10],3.25 µM (active)
same,AC50,[1],3.67 µM (active)
same,AC50,[11],2.06 µM (active)
same,AC50,[12],3.83 µM (active)
same,AC50,[2],2.88 µM (active)
same,AC50,[5],4.97 µM (active)
same,AC50,"rat CYP2B1, gene 24300",2.65 µM (active)
same,AC50,[6],0.564 µM (active)
same,AC50,"rat CYP2C6, gene 293989",0.258 µM (active)
same,AC50,"rat CYP3A1, gene 25642",4.25 µM (active)
same,AC50,[8],0.774 µM (active)
CCC(C)Nc1c([N+](=O)[O-])cc(C(C)(C)C)cc1[N+](=O)[O-] (stereo unspecified),outcome,[7],inactive
Oc1ccc(Cl)cc1Cc1ccccc1,AC50,[9],7.66 µM (active) [middle of 6 runs]
same,outcome,[10],inactive
same,AC50,[1],6.87 µM (active)
same,AC50,[12],10 µM (active)
same,AC50,[2],6.54 µM (active) [middle of 7 runs]
same,outcome,[3],inactive
same,AC50,[4],5.61 µM (active)
same,AC50,"rat CYP2B1, gene 24300",6.42 µM (active)
same,AC50,[6],7.16 µM (active)
same,AC50,"rat CYP2C6, gene 293989",5.19 µM (active)
same,AC50,[7],6.35 µM (active)
same,AC50,[16],10 µM (active)
same,AC50,[14],5.11 µM (active)
same,AC50,"rat CYP3A1, gene 25642",8.2 µM (active)

# Source: PubChem BioAssay (EPA / NIEHS)
